The record followed here is the supplement of paper PMC11001985.

Sequence of UniProt P11047 (P11047 whole entry): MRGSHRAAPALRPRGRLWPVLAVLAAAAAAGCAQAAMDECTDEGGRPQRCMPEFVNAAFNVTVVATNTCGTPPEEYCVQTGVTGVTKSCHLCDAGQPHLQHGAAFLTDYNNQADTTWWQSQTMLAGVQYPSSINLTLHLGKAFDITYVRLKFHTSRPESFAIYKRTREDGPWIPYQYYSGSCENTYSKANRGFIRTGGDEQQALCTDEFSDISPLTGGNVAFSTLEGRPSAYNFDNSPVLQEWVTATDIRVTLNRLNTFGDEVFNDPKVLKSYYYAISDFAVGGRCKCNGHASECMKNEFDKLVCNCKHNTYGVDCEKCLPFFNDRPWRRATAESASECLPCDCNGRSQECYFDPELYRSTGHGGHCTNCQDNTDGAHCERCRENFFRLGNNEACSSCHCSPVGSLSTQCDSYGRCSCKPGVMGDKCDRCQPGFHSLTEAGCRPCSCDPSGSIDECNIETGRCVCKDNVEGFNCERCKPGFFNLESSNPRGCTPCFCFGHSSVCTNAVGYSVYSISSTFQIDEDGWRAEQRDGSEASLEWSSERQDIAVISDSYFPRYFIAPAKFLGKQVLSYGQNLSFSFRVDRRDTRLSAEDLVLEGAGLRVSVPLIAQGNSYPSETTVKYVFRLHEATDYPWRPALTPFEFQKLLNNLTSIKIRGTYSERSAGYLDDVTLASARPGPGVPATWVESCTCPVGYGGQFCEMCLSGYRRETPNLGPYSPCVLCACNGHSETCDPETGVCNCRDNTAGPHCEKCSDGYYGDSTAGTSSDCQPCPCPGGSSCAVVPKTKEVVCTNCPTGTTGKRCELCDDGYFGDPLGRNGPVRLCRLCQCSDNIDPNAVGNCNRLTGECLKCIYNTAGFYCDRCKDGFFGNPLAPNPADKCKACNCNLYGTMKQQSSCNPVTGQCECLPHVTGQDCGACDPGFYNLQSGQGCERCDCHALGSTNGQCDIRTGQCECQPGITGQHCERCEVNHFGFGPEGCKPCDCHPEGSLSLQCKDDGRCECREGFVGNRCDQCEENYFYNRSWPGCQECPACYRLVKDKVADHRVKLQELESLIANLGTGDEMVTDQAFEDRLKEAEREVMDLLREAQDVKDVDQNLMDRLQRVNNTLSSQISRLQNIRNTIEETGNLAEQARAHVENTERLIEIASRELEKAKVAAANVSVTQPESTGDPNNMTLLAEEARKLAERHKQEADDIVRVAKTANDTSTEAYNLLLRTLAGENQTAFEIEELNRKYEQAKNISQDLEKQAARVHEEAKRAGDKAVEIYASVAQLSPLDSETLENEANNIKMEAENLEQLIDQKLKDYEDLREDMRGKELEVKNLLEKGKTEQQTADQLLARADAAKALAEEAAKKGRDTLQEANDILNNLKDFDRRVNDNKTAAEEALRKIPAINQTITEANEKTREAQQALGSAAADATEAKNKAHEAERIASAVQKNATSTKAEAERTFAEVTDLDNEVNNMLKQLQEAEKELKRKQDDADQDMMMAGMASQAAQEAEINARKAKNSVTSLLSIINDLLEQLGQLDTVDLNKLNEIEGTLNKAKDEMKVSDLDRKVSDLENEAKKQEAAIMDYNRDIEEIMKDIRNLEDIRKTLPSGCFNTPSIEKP
Sequence of UniProt P46940 (P46940 whole entry): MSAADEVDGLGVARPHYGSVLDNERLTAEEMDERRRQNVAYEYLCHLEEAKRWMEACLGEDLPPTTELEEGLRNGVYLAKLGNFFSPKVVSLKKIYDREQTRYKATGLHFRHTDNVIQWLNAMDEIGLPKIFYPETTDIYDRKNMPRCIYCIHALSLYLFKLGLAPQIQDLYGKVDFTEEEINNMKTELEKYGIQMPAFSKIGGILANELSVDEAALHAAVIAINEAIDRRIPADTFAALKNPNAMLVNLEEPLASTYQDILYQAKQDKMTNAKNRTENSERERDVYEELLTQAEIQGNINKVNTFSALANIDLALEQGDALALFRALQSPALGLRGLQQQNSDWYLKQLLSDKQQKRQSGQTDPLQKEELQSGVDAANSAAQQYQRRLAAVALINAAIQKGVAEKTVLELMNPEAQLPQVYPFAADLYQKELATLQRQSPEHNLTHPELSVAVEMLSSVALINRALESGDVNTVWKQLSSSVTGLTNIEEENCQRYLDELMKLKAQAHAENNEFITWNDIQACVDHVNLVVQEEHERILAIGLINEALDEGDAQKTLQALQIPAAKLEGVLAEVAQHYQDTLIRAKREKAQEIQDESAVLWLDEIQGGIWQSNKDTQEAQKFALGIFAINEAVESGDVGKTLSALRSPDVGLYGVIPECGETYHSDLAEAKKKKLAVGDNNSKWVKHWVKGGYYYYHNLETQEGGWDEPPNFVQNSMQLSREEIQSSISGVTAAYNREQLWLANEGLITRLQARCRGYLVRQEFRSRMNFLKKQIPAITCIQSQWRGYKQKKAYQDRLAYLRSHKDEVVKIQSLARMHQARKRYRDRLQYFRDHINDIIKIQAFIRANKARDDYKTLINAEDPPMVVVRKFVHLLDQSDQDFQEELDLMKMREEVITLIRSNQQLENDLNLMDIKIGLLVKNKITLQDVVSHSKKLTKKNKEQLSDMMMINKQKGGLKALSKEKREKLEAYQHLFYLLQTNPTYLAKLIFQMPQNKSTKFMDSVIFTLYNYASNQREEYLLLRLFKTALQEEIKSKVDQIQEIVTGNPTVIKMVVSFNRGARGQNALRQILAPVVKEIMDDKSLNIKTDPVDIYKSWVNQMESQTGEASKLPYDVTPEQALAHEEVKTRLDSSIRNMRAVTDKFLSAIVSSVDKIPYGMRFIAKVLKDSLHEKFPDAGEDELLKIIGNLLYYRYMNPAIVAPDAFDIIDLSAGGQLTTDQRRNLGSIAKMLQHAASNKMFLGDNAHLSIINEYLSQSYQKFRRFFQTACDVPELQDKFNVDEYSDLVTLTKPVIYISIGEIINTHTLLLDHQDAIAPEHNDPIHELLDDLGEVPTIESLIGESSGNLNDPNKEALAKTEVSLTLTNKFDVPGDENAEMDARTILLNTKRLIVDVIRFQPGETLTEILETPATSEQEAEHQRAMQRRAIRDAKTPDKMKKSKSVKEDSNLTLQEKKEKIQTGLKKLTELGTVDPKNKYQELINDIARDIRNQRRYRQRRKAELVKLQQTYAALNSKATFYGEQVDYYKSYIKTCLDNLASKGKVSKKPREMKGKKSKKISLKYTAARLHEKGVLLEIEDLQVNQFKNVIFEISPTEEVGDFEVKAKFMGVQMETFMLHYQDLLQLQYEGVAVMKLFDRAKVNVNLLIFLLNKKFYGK
Sequence of UniProt P31431 (P31431 whole entry): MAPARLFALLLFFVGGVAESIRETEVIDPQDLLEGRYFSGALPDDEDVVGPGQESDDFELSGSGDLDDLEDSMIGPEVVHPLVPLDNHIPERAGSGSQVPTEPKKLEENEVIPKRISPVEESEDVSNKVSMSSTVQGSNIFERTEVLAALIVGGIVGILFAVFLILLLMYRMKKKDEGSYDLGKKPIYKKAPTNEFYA
Sequence of UniProt Q02818 (Q02818 whole entry): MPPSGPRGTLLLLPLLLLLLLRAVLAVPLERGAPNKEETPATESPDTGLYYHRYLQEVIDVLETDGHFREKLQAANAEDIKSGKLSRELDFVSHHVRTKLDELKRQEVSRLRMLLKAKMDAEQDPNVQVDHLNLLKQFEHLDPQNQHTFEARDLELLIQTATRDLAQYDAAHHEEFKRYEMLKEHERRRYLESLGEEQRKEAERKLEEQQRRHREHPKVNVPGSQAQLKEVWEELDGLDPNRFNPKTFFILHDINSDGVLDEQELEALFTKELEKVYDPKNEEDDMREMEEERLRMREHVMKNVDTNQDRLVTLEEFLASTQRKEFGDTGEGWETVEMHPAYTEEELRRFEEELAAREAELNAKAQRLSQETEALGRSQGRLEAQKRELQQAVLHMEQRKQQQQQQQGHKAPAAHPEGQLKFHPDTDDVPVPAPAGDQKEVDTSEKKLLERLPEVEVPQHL
Sequence of UniProt P48643 (P48643 whole entry): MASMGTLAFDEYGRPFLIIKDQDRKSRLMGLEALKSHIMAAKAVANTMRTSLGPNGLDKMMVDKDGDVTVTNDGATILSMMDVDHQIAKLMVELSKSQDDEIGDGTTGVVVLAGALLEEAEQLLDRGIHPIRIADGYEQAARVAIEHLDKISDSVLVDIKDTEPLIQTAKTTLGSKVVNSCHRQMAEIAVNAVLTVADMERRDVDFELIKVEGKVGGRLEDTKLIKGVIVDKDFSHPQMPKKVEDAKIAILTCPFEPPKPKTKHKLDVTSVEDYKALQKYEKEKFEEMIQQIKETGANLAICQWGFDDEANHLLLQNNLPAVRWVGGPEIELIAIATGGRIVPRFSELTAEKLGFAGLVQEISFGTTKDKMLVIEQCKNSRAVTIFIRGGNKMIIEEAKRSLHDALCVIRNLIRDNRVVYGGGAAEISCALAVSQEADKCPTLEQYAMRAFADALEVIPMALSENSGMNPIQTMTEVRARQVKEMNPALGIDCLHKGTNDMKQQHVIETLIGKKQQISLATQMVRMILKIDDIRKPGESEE
Sequence of UniProt Q10589 (Q10589 whole entry): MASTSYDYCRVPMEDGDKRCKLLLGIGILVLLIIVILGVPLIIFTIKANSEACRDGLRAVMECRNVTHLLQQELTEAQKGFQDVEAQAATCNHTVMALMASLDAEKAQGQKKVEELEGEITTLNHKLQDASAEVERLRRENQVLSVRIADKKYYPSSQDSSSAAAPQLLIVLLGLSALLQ
Sequence of UniProt P08962 (P08962 whole entry): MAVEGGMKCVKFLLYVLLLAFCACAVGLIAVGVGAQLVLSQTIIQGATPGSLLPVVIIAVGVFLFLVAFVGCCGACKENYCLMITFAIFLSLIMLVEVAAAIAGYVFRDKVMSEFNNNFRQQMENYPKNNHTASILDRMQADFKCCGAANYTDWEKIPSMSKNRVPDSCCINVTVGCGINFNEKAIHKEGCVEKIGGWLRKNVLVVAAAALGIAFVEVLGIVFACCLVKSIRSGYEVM

Compound in this assay: C#CCNC(=O)CCSSCCC(=O)NCCc1ccc(C=O)c(C=O)c1
As to the kind of experiment: lysine labeling ratio R10:1 (500 µM / 50 µM probe), SILAC-ABPP in living cells; higher = lower intrinsic lysine reactivity toward the probe, active = 2 or less. To be noted: HeLa; probe concentrations 500 vs 50 µM. Summed up: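 SILAC light and heavy living HeLa cells in PBS at room temperature were labelled with 50 µM or 500 µM of an alkyne-tagged, disulfide-linked lysine probe, with forward and reverse label swaps. Mixed lysates were clicked to biotin-azide, trypsin-digested, captured on neutravidin, DTT-released, alkylated and analysed by LC-MS/MS on a TIMS-TOF Pro. R is the filtered median high-probe/low-probe MS1 peptide ratio per lysine, then the median across forward and reverse replicates. Ratios are capped at 20.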
On to “IGSF3 (lysine site: K279) (UniProt O75054)”, for which the “lysine labeling ratio R10:1” value was 2.5 (inactive).
For the target UniProt Q16363 (lysine site: K1723), the “lysine labeling ratio R10:1” value is 2.13 (inactive).
To “ROBO1 (lysine site: K137) (UniProt Q9Y6N7)” belongs 5.8 (inactive).
On to “IQGAP1 (lysine site: K274) (UniProt P46940)”, for which the “lysine labeling ratio R10:1” value was 3.87 (inactive).
As to “HSPG2 (lysine site: K3155) (UniProt P98160)”, the “lysine labeling ratio R10:1” value is 1.37 (active).
“INSR (lysine site: K903) (UniProt P06213)”: the “lysine labeling ratio R10:1” value is 2.04 (inactive).
In the case of “CD63 (lysine site: K194) (UniProt P08962)”, the “lysine labeling ratio R10:1” value is 2.39 (inactive).
As for “BST2 (lysine site: K126) (UniProt Q10589)”, the “lysine labeling ratio R10:1” value is 4.11 (inactive).
Under “LAMC1 (lysine site: K1567) (UniProt P11047)” stands 1.42 (active); under UniProt Q8IWU5 (lysine site: K443), 1.5 (active); under “ARPC3 (lysine site: K29) (UniProt O15145)”, 1.49 (active).
Turning to UniProt Q15149 (lysine site: K630), the “lysine labeling ratio R10:1” value is 7.1 (inactive).
As for “ECE1 (lysine site: K747) (UniProt P42892)”, the “lysine labeling ratio R10:1” value is 4.05 (inactive).
As to “FLNA (lysine site: K2133) (UniProt P21333)”, the “lysine labeling ratio R10:1” value is 2.27 (inactive).
To “GAS1 (lysine site: K140) (UniProt P54826)” belongs 3.54 (inactive); to “PPIB (lysine site: K181) (UniProt P23284)”, 3.57 (inactive); to UniProt P16144 (lysine site: K392), 0.94 (active).
To “SDC4 (lysine site: K105) (UniProt P31431)” belongs 3.81 (inactive); to “IQGAP1 (lysine site: K856) (UniProt P46940)”, 1.47 (active); to “ITGA5 (lysine site: K910) (UniProt P08648)”, 3.88 (inactive).
Take “FN1 (lysine site: K249) (UniProt P02751)”: the “lysine labeling ratio R10:1” value was 2.7 (inactive).
With “CTTN (lysine site: K161) (UniProt Q14247)”, the “lysine labeling ratio R10:1” value was 1.61 (active).
Under “ACTN1 (lysine site: K492) (UniProt P12814)” stands 0.906 (active); under “CCT5 (lysine site: K514) (UniProt P48643)”, 2.42 (inactive); under “ITGAV (lysine site: K499) (UniProt P06756)”, 3.64 (inactive).
With “FAT4 (lysine site: K4224) (UniProt Q6V0I7)”, the “lysine labeling ratio R10:1” value was 5.49 (inactive).
Take “MET (lysine site: K380) (UniProt P08581)”: the “lysine labeling ratio R10:1” value is 1.21 (active).
On to “HSPA5 (lysine site: K521) (UniProt P11021)”, for which the “lysine labeling ratio R10:1” value was 1.53 (active).
Consider “CD109 (lysine site: K1105) (UniProt Q6YHK3)”, for which the “lysine labeling ratio R10:1” value is 1.09 (active).
Consider UniProt O60462 (lysine site: K755), for which the “lysine labeling ratio R10:1” value is 2.55 (inactive).
With “HNRNPC (lysine site: K98) (UniProt P07910)”, the “lysine labeling ratio R10:1” value is 3.25 (inactive).
Under “HSPD1 (lysine site: K369) (UniProt P10809)” stands 2.45 (inactive).
Turning to “NUCB1 (lysine site: K302) (UniProt Q02818)”, the “lysine labeling ratio R10:1” value is 2.22 (inactive).
Regarding “SDC4 (lysine site: K104) (UniProt P31431)”, the “lysine labeling ratio R10:1” value is 3.81 (inactive).
With “ATP1B1 (lysine site: K113) (UniProt P05026)”, the “lysine labeling ratio R10:1” value was 1.86 (active).
Consider “SMC2 (lysine site: K963) (UniProt O95347)”, for which the “lysine labeling ratio R10:1” value is 2.26 (inactive).
Take “LAMC1 (lysine site: K1425) (UniProt P11047)”: the “lysine labeling ratio R10:1” value is 2.54 (inactive).
For the target “SPTBN1 (lysine site: K832) (UniProt Q01082)”, the “lysine labeling ratio R10:1” value was 2.42 (inactive).
Take UniProt Q14574 (lysine site: K662): the “lysine labeling ratio R10:1” value is 1.83 (active).
Turning to UniProt Q8WXI7 (lysine site: K12412), the “lysine labeling ratio R10:1” value is 1.99 (active).
